Compounds with a hit are over-represented: about 9.5% of the library has one in this group of screens.
Pf growth 48h – Primary qHTS for delayed death inhibitors of the malarial parasite plastid, 48 hour incubation. P. falciparum luciferase growth in erythrocytes, 48 h. Potency, µM (doses to about 28.7 µM), usual class: inhibitors. 310,000 tested, 5.9% active; active = well fitted inhibition curve with a large enough effect; inconclusive = small, poorly fitted or top-dose-only effect, or another doubt; inactive = no such curve, though single readings can be large or run the other way
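In quantitative HTS format, infected erythrocytes bearing luciferase-reporter parasites were treated for a single generation at 37 C. Luminescence after adding detection reagent served as the growth measure.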
NS1 function inh – qHTS Assay for Inhibitors of Influenza NS1 Protein Function. Potency, µM (top dose mostly 46.1 µM). 270,000 tested, 0.4% active. AID 2326, 2010; also: actives are rising curves; nearly all actives have a fitted effect of over 50% in size
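OD600 was taken as the measure of yeast growth restored by compound in an NS1-expressing S. cerevisiae strain. Cells had been washed out of glucose medium and diluted 1:100 into galactose -URA medium, pH 6.0.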
SARS PLpro yeast – qHTS of Yeast-based Assay for SARS-CoV PLP; S. cerevisiae expressing SARS-CoV PLpro, growth rescue; Potency, µM (highest dose often 32.9 µM), most hits filed as activators; 330,000 tested, 0.19% active; AID 485353, 2010; also: nearly all actives have a fitted effect of over 55% in size
RE007 growth inh – qHTS Assay for Inhibitors of the HIV-1 protein Vpr; S. pombe RE007 Vpr strain, BacTiter-Glo ATP luminescence, 24 h; Potency, µM (series often up to 92.2 µM), actives largely listed as inhibitors; 360,000 tested, 0.21% active; AID 651644, 2012; active = well fitted falling curve with a large enough effect; inconclusive = small, poorly fitted or top-dose-only effect; inactive = no such curve, though single readings can be large or run the other way; also: nearly all actives have a fitted effect of over 50% in size
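Fission yeast strain RE007, carrying one chromosomally integrated HIV-1 vpr copy, was seeded at OD 0.01 in PMG+AL medium with 23 nL pinned compound. After 24 h at 30 °C and 99% humidity, viability was read by BacTiter-Glo luminescence.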
Pf growth 96h – Primary qHTS for delayed death inhibitors of the malarial parasite plastid, 96 hour incubation. P. falciparum luciferase reporter growth, 96 h. Potency, µM (top dose mostly 28.7 µM), actives largely listed as inhibitors. 320,000 tested, 6.9% active. AID 504834, 2011; active = well fitted inhibition curve with a large enough effect; inconclusive = small, poorly fitted or top-dose-only effect, or another doubt; inactive = no such curve, though single readings can be large or run the other way
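Two-generation exposure (96 h) targets delayed-death phenotype. Reporter parasites carrying integrated firefly luciferase, in red cells at 2% hematocrit and 0.05% parasitemia final, kept at 37 C, 5% CO2; luminescence loss indicates inhibition.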
Each line names hits and unclear results; the compound was inactive in the other large screens. Unless noted, calls follow the shape of the full dose curve.

CCC(C(=O)OCC(=O)Nc1ccc(C)c(S(=O)(=O)N2CCOCC2)c1)c1ccccc1 (stereo not drawn)	Pf growth 48h inconclusive, Pf growth 96h inconclusive (no result: NS1 function inh)
O=C(COc1ccccc1C(=O)NCc1ccccc1)Nc1ccccc1	Pf growth 48h inconclusive (no result: NS1 function inh)
CCOC(=O)Cc1cc(=O)n2[nH]cc(-c3ccc(Cl)cc3)c2n1	none
CN1CCc2c(sc(/N=C/c3c[nH]c4ccccc34)c2C#N)C1	Pf growth 48h inconclusive, Pf growth 96h inconclusive
Cc1nnc2n(c1=O)C(CS(=O)(=O)c1ccc3ccccc3c1)CS2 (stereo not drawn)	none (no result: NS1 function inh)
CCC(COC)NC(=O)c1ccc(OC)c(OC2CCN(C(C)=O)CC2)c1 (stereo not drawn)	SARS PLpro yeast inconclusive
COc1ccccc1CNC(=O)c1cc(-c2ccccc2C)n(CC2CC(c3cccc([N+](=O)[O-])c3)=NO2)n1 (stereo not drawn)	Pf growth 48h 5.22µM, Pf growth 96h inconclusive (no result: NS1 function inh)
COc1ccccc1C(O)c1ncc(-c2cccc3ccccc23)[nH]1 (stereo not drawn)	none (no result: Pf growth 48h, NS1 function inh, SARS PLpro yeast, Pf growth 96h)
CCCn1c2ccccc2c2nnc(SCCN3CCOCC3)nc21	Pf growth 48h inconclusive
CCc1ccccc1N(CC(=O)O)S(C)(=O)=O	Pf growth 96h 14.7µM
Cc1c(NC(=O)COc2c(F)c(F)c(F)c(F)c2F)c(=O)n(-c2ccccc2)n1C	none
CCN(C(=O)CSc1nnc(NCc2ccccc2)s1)C1CCS(=O)(=O)C1 (stereo not drawn)	Pf growth 96h inconclusive (no result: NS1 function inh)
N[C@@H](CO)C(=O)NNCc1ccc(O)c(O)c1O	none (no result: NS1 function inh, SARS PLpro yeast, RE007 growth inh)
CC1=C(C(=O)Nc2cc(C(=O)N(C)Cc3ccccc3)ccc2C)SCCO1	none
N#CC12CCCCC1CC1CCCCC1(C#N)N2Cc1ccccn1 (stereo not drawn)	Pf growth 48h inconclusive, Pf growth 96h 9.28µM
CCOC(=O)CSc1n[nH]c(NC(=O)NC(C)C)n1	none
Cc1ccc(CN2CCN(Cc3ccc(C)o3)[C@@H](C)C2)o1	none (no result: Pf growth 48h, SARS PLpro yeast, RE007 growth inh, Pf growth 96h)
COc1ccc2c(=O)c(C(=O)NCCc3ccc(OC)c(OC)c3)c[nH]c2c1	Pf growth 48h 10µM, Pf growth 96h inconclusive
Cc1ccc(COC(=O)CN2C(=O)NC3(CCCCC3C)C2=O)cc1 (stereo not drawn)	Pf growth 96h inconclusive (no result: NS1 function inh)
COc1ccccc1CCNC(=O)c1ccc(NC(=O)CC2SC(N3CCCCC3)=NC2=O)cc1 (stereo not drawn)	Pf growth 48h 11.7µM, Pf growth 96h 10.4µM (no result: NS1 function inh)
CC(=O)c1cccc(NC(=S)NC2CCCCCCC2)c1	none
O=C(COc1ccc(Cl)cc1)Nc1cc(S(=O)(=O)N2CCCCC2)ccc1N1CCCCC1	Pf growth 48h 12µM, Pf growth 96h 2.3µM
C/C(=N\NC(=O)COc1ccc(C(C)(C)C)cc1)c1ccc(-n2ccnc2)cc1	Pf growth 96h 10.4µM
Brc1ccc2c(c1)OCCOCCOCCOCCOCCO2	Pf growth 96h 10µM
CCOC(=O)N1CCC(NC(=O)c2cc(C(=O)NC3CCN(Cc4ccccc4)CC3)ccc2CO)CC1	Pf growth 96h 10µM (no result: NS1 function inh)
COc1cccc(C(c2c(NC(=O)c3ccco3)sc(C)c2C)N2CCOCC2)c1 (stereo not drawn)	Pf growth 48h 4.7µM, Pf growth 96h 3.3µM (no result: NS1 function inh)
CCOc1ccc(CCNC(=O)CCn2nc(C)c3c(C)n(-c4ccccc4)nc3c2=O)cc1	Pf growth 48h inconclusive
Cc1ccc(C=NNc2nc3c([nH]2)c(=O)n(C)c(=O)n3C)cc1	none (no result: Pf growth 48h, NS1 function inh, SARS PLpro yeast, Pf growth 96h)
Cc1ccc(C(=O)OCC(=O)NC(C)C2CC3CCC2C3)cc1N (stereo not drawn)	none (no result: Pf growth 48h, NS1 function inh, Pf growth 96h)
CCn1c(COc2ccccc2C)nnc1SCC(=O)N1CCN(c2ccccc2)CC1	Pf growth 48h 10µM, Pf growth 96h inconclusive
O=C(N/N=C/c1ccc2c(c1)OCO2)c1cc(-c2ccccc2Cl)nc2ccccc12	Pf growth 48h inconclusive, NS1 function inh inconclusive, Pf growth 96h 10.4µM
Cc1csc(NC(=O)CSc2ccc([N+](=O)[O-])cn2)n1	Pf growth 96h 11.7µM
COc1ccccc1C(=O)NCCSCc1ccccc1Cl	Pf growth 48h 7.38µM, Pf growth 96h 2.94µM
CC(=O)N/C(=N/c1nc(C)cc(C)n1)Nc1ccc(NC(C)=O)cc1	Pf growth 48h inconclusive, Pf growth 96h 9.28µM
O=C(NCCc1ccc(Cl)cc1)C1CCC(=O)N1Cc1ccccc1Cl (stereo not drawn)	none
COc1cc(C(=O)O/N=C2\C=CC(=O)C=C2C)cc(OC)c1OC	none
O=C(C1=C[C@H](c2csc3ccccc23)C[C@H](OCc2ccc(CO)cc2)O1)N1CCN(Cc2ccc3c(c2)OCO3)CC1	Pf growth 48h inconclusive, Pf growth 96h 4.1µM
COc1cc(C(=S)N2CCCC2)ccc1OCc1ccccc1	none
COc1ccc(CN2CCN(c3ncnc4scc(-c5ccc(F)cc5)c34)CC2)cc1	Pf growth 48h inconclusive, Pf growth 96h 9.3µM
Cn1nc(C(=O)N2CCN(S(=O)(=O)c3ccc(Cl)cc3)CC2)c2ccccc2c1=O	Pf growth 96h inconclusive (no result: NS1 function inh)
CC(Cc1ccc(O)c(O)c1)C(C)Cc1ccc(O)c(O)c1 (stereo not drawn)	Pf growth 48h inconclusive, Pf growth 96h 15.1µM (no result: NS1 function inh, SARS PLpro yeast)
O=C(c1cc2cc(F)ccc2[nH]1)N1CCc2ccccc21	Pf growth 48h inconclusive, Pf growth 96h inconclusive
O=C(Nc1ccccc1O)c1ccc(NC(=O)C2CC2)cc1	Pf growth 48h 2.08µM
CCOc1ccccc1OC(=O)CN1C(=O)c2ccccc2C1=O	none
O=S(=O)(NCc1csc(-c2cccs2)n1)c1cccc(C(F)(F)F)c1	none
CCOC(=O)C(CC)c1cc2n(c(=O)c1C#N)CCC21OCCO1 (stereo not drawn)	none (no result: Pf growth 48h, NS1 function inh, SARS PLpro yeast, Pf growth 96h)
Cc1ccc(-n2c(C)cc(/C=N/NC(=O)c3ccncc3)c2C)c(C)c1	Pf growth 48h 2.33µM, Pf growth 96h 1.65µM
CCOc1ccc(NC2=CC(=O)CCC2)cc1	none
Cc1cc(C)cc(NS(=O)(=O)c2cc(C(=O)NCc3ccccn3)ccc2Cl)c1	Pf growth 96h inconclusive
CC1CC(C)CN(S(=O)(=O)c2ccc(NC(=O)[C@@H]3CCCN3C(=O)c3cccs3)cc2)C1 (stereo partly drawn)	Pf growth 48h 11.7µM, Pf growth 96h inconclusive (no result: NS1 function inh)
COc1ccc(C(C(=O)NC2CCCCC2)N(C(=O)Cc2c[nH]c3ccccc23)c2ccc(NC(C)=O)cc2)cc1OC (stereo not drawn)	Pf growth 48h 10µM, Pf growth 96h 9.3µM
CCS(=O)(=O)N1Cc2ccccc2CC1C(=O)Nc1nnc(SCc2c(Cl)cccc2Cl)s1 (stereo not drawn)	Pf growth 48h inconclusive, Pf growth 96h inconclusive
Cc1c(CCOC(=O)C23CC4CC(CC(C)(C4)C2)C3)sc[n+]1Cc1ccccc1	Pf growth 48h 3.3µM, Pf growth 96h 12µM
CC(C)CNc1nc2c(c(=O)n(C)c(=O)n2C)n1Cc1cccc(Br)c1	Pf growth 48h 12µM
O=C(c1cc(-c2ccc(F)cc2)on1)N1CCCCCC1	Pf growth 96h 14.7µM

From PubChem BioAssay
